Assay outcomes (PubChem)
TNF necrop inh: TNF-alpha cell death inhibition in Jurkat FADD-/- cells; AID 463075; 220,000 tested, 0.068% active; activation (protection from cell death), % at 10 µM; Jurkat FADD-/- TNF necroptosis rescue, ATP luminescence, 24 h; 0 = TNF only, 100 = no-TNF cells;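 active = activation, meaning protection from cell death, of at least 50% relative to plate controls; inactive = activation below 50%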;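 note: necroptosis triggered by 40 ng/mL TNF-alpha added together with compound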
HMGR II inh: inhibitors of class II HMG-CoA reductase from Enterococcus faecalis; purified E. faecalis HMGR, NADPH absorbance 340 nm kinetic; inhibition, % at 10 µM; 190,000 tested, 0.41% active; AID 1066;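 active = inhibition above a set limit, the median over all tested compounds plus 3 SD, cut at about 9.5% in these data; inconclusive = no clear call, values can overlap the other calls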;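 note: enzyme runs in reverse so mevalonate oxidation gives rising NADPH absorbance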
L929 necroptosis: blocks zVAD induced death of L929 cells; L929 zVAD necroptosis rescue, ATP luminescence, 24 h; with zVAD 60 µM; viability rescue, % at 10 µM; 220,000 tested, 0.38% active;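 active = activation, scaled between plate controls, above about 75%, limit read from the data; inactive = activation under that limit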
Calpain2 inh: inhibitors of pig calpain II; purified calpain II, fluorogenic peptide substrate, 30 min; 220,000 tested, 0.37% active; inhibition, % at 16 µM;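 active = inhibition above about 50%, limit read from the data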
14-3-3 Bad inh: disrupts binding of bovine 14-3-3 zeta to phospho-Bad peptide; inhibition, % at 21.7 µM; P63103; 220,000 tested, 0.71% active; AID 781; TR-FRET 14-3-3zeta/Dy647-pBad peptide displacement, 1 h;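 active = inhibition above about 70%, limit read from the data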
Target sequence (P63103 whole entry, looked up): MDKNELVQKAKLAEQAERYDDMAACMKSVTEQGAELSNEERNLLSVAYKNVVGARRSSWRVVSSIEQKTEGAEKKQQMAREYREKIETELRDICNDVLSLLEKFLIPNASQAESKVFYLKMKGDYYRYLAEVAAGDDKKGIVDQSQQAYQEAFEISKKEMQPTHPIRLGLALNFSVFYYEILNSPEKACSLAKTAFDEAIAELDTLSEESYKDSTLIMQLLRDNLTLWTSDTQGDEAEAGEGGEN
ROMK primary: modulators of human ROMK potassium channel; Tet-inducible ROMK, thallium flux fluorescence; actives lie on both sides; B-score at 10 µM; 130,000 tested, 2% active; P48048;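 active = signal ratio slope over the read window, or its plate-corrected B-score, at least 3 SD from the plate mean, either direction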;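 note: B-score of the F/F0 ratio slope over 7 to 12 s after thallium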
Target sequence (P48048 whole entry, looked up): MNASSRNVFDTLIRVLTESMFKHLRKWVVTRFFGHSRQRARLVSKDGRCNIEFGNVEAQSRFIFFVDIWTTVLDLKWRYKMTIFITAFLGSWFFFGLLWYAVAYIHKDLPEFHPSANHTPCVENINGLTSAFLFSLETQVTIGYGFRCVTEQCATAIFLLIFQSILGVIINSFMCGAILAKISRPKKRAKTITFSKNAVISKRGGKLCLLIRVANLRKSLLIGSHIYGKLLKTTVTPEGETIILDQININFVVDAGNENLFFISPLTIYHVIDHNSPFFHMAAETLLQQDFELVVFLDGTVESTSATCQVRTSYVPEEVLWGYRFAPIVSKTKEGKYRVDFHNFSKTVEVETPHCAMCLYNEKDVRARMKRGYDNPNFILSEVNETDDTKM
ROMK retest: retested hit modulating human ROMK potassium channel. shares compounds with ROMK primary. ROMK thallium flux, fluorescence ratio; stronger effect = lower value. normalized thallium flux (F/F0 slope) at 10 µM. 3,000 tested, 54% active;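 active = Flux at 10 µM at least 3 SD below or above vehicle control mean in one or both replicates; inconclusive = no clear call, values can overlap the other calls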
Of the large screens only hits and unclear results are named; the others gave an inactive call (follow-up assays come after a bar, where shown). Sampled rows, rich in hits. Any-hit rate of the full collection: about 3%.

CCOC(=O)c1sc2nc3c(SCCC#N)cc(C(=O)c4cc(F)ccc4O)cn3c(=O)c2c1C	ROMK primary -3.84 | ROMK retest inactive
CCOc1ccc(CC(=O)OCc2cc(=O)n3cc(Br)ccc3n2)cc1	none
Cc1nn(C)c(Oc2ccccc2)c1CCNC(=O)C(C)(C)C	none
CN(C)NC(=O)C(NC(=O)c1ccccc1)C12CC3CC(CC(C3)C1)C2 (centres undefined)	none
CC1C/C(=C/c2ccncc2)C(=O)/C(=C/c2ccncc2)C1 (centres undefined)	ROMK primary -1.8 | ROMK retest 0.05
O=C(/C=C/c1ccc(F)cc1)N1CCCc2ccccc21	ROMK primary -2.4 | ROMK retest inconclusive
O=C(NCc1ccccc1)C1=C[C@@H](c2coc3ccccc3c2=O)C[C@@H](OCCCCO)O1	none (no result: ROMK primary)
O=C(CSc1nnc(CCCN2C(=O)c3cccc4cccc(c34)C2=O)n1-c1ccccc1)N1CCN(CCO)CC1	none
COc1cccc(/C=N/Nc2nc3ccccc3[nH]2)c1OC	none (no result: HMGR II inh, ROMK primary)
CS(=O)(=O)N1CCc2cc(C(=O)N3CCCCC3)ccc21	none
O=C(Nc1nc2c(Br)cc(Br)cc2c(=O)s1)C1CCC1	none (no result: HMGR II inh)
CCC(=O)Nc1nc2ccc(NC(=O)c3cc(OC)c(OC)c(OC)c3)cc2s1	none (no result: ROMK primary) | ROMK retest 0.064
Cc1ccccc1NC(=O)CSC1=C(C#N)C(c2ccsc2)CC(=O)N1 (centres undefined)	none (no result: ROMK primary)
CC1=NOC(=O)/C1=C/c1ccc(O)cc1	ROMK primary -3.7 | ROMK retest 0.048
COc1ccc(OC)c(NC(=O)Cc2coc3cc(C)cc(C)c23)c1	none
CCc1nc2sc3ccccc3c(=O)c2c(=O)n1Cc1ccco1	none (no result: ROMK primary)
CC1CCCC(C)N1C(=O)COc1ccc([N+](=O)[O-])cc1Cl (centres undefined)	none
O=C(c1cccc(N2C(=O)c3ccccc3C2=O)c1)N1CCCCCC1	none
CCc1ccccc1NC(=S)N(Cc1ccc(OC)cc1)CC1CCC(C(=O)O)CC1 (centres undefined)	none
CCN(CC)C(=O)CCSc1nnc(-c2ccco2)o1	none | ROMK retest inactive
O=C(NNS(=O)(=O)c1ccccc1[N+](=O)[O-])c1ccccc1[N+](=O)[O-]	none
Cc1ccc(C2=NCN(c3ccc(C(=O)O)cc3)C(=S)N2)cc1	none
Cc1ccc(C2CC2C(=O)NNC(=S)Nc2cccc(Cl)c2)cc1 (centres undefined)	none (no result: ROMK primary) | ROMK retest inconclusive
CC1CCCCC1N1CN=C(Nc2nc3ccccc3s2)NC1 (centres undefined)	none (no result: ROMK primary)
CCCCOC(=O)C1CCC[C@@H](C)N1 (some centres undefined)	none (no result: ROMK primary) | ROMK retest inactive
N#Cc1c(NC(=O)CSc2nc(N)cc(=O)[nH]2)sc2c1CCCC2	none
COCCNC(=O)/C(C#N)=C/c1c(F)cccc1Cl	ROMK primary -3.7 | ROMK retest 0.037
O=C(CCSc1ccccn1)Nc1ccc(Br)cc1	none (no result: ROMK primary)
C#CCOCCOCCOCCNc1nc(N2CCN(C(=O)[C@H]([C@@H](C)O)n3cc(CCCCN)nn3)CC2)nc(N2CCN(C(=O)[C@H](C)n3cc(CCCN=C(N)N)nn3)CC2)n1	none
O=C1/C(=C/c2ccc(N3CCOCC3)o2)SC(=Nc2ccccc2)N1CCc1c[nH]c2ccccc12	none (no result: ROMK primary) | ROMK retest 0.0588
COc1ccc(CNc2nc3ccccc3n2C)c(OC)c1	ROMK primary -7.63 | ROMK retest inactive
CCn1c(=O)c([N+](=O)[O-])c(N2CCN(Cc3ccc4c(c3)OCO4)CC2)c2ccccc21	none (no result: HMGR II inh, ROMK primary) | ROMK retest 0.064
CCn1c(O)c(N=NC(=O)c2ccc(CSc3nncn3C)cc2)c2ccccc21	ROMK primary -3.43 | ROMK retest inactive
COc1ccc(OCC(=O)Nc2ccc(N3CCCCC3)cc2)cc1	none
COc1ccc2c(C=Nc3c(C)n(C)n(-c4ccccc4)c3=O)c(O)n(Cc3ccco3)c(=O)c2c1	none
COc1ccc(N=Cc2oc3ccc4ccccc4c3c2O)cc1	ROMK primary -3.5 | ROMK retest 0.053
COc1cc(Cl)c(C)cc1NC(=O)CNC(C)c1ccccc1OC (centres undefined)	Calpain2 inh 90, ROMK primary -4 | ROMK retest 0.061
CCCCNC(=O)Nc1ncn[nH]1	none (no result: HMGR II inh, ROMK primary)
O=C(O)CCN1C(=O)/C(=C\c2cccc(OCC(=O)Nc3ccc(Cl)cc3)c2)SC1=S	none (no result: HMGR II inh, ROMK primary) | ROMK retest 0.053
Nc1nonc1C(=O)NCCNCc1cc(Br)ccc1OCc1ccccc1F	Calpain2 inh 75, ROMK primary -4.2 | ROMK retest 0.049
COCCNc1ccc(N2C(=O)C3CCCCC3C2=O)cc1[N+](=O)[O-] (centres undefined)	none
O=C(O)CCN1C(=O)CC(N2C(=O)/C(=C/c3ccc(Cl)cc3)SC2=S)C1=O (centres undefined)	ROMK primary -2 | ROMK retest 0.044
CCOC(=O)CCNC(=O)c1ccccc1Br	none (no result: ROMK primary) | ROMK retest inactive
CCN(CC)CCn1c(=S)[nH]c2ccc(Br)cc2c1=O	none
Cc1ccc(S(=O)(=O)N2CCN(CCC#N)CC2)cc1	none
Cn1cnnc1SCC(=O)NNC(=O)c1ccc(Cl)cc1	none
CCC(C)(C(=O)NC1CCCC1)N(Cc1cccs1)C(=O)Cc1cccs1 (centres undefined)	none
Cc1ccccc1CN1CCc2c(OCC(=O)N3CCCc4ccccc43)cccc2C1=O	none | ROMK retest inactive
Cc1ccc(C(=O)C(c2ccccc2)N2Cc3ccccc3C2=N)cc1 (centres undefined)	ROMK primary -3 | ROMK retest 0.054
COc1ccccc1C(=O)NC1CCCCCCC1	none
Cc1cc2c(cc1C)N(C(=O)CSc1nncn1C)C(C)(C)c1ssc(=S)c1-2	ROMK primary -3.49 | ROMK retest 0.064
C=CCC(CC=C)(NC(=O)c1ccccc1C)c1ccccc1	none (no result: ROMK primary)
COC(=O)c1ccc(NC(=O)c2sc3nc(-c4ccccc4)cn3c2C)cc1	none (no result: ROMK primary) | ROMK retest inconclusive
Cc1cc(NC(=O)COC(=O)c2oc3c(Cl)cccc3c2C)no1	none
CN1CCN(S(=O)C23CC4CC(CC(C4)C2)C3)CC1 (centres undefined)	none
COc1ccc(NC(=O)Nc2ccc(F)cc2)c(C)c1	ROMK primary -2.1 | ROMK retest inactive
